Unmarked numbers belong to inactive results. Rule as the data show it: active = inhibition above about 50%; inactive = the rest.
Target: Vascular endothelial growth factor receptor 2 (Homo sapiens) (UniProt P35968)
Assay: VEGFR2 inhibitors, primary assay, biochemical, Homo sapiens, LANCE Ultra TR-FRET, NPC library (AID 1117353)
Settings: LANCE Ultra TR-FRET kinase assay; series mostly up to 20 µM; inhibition: at the top concentration

Sequence of Vascular endothelial growth factor receptor 2 (Homo sapiens) (P35968 whole entry, looked up): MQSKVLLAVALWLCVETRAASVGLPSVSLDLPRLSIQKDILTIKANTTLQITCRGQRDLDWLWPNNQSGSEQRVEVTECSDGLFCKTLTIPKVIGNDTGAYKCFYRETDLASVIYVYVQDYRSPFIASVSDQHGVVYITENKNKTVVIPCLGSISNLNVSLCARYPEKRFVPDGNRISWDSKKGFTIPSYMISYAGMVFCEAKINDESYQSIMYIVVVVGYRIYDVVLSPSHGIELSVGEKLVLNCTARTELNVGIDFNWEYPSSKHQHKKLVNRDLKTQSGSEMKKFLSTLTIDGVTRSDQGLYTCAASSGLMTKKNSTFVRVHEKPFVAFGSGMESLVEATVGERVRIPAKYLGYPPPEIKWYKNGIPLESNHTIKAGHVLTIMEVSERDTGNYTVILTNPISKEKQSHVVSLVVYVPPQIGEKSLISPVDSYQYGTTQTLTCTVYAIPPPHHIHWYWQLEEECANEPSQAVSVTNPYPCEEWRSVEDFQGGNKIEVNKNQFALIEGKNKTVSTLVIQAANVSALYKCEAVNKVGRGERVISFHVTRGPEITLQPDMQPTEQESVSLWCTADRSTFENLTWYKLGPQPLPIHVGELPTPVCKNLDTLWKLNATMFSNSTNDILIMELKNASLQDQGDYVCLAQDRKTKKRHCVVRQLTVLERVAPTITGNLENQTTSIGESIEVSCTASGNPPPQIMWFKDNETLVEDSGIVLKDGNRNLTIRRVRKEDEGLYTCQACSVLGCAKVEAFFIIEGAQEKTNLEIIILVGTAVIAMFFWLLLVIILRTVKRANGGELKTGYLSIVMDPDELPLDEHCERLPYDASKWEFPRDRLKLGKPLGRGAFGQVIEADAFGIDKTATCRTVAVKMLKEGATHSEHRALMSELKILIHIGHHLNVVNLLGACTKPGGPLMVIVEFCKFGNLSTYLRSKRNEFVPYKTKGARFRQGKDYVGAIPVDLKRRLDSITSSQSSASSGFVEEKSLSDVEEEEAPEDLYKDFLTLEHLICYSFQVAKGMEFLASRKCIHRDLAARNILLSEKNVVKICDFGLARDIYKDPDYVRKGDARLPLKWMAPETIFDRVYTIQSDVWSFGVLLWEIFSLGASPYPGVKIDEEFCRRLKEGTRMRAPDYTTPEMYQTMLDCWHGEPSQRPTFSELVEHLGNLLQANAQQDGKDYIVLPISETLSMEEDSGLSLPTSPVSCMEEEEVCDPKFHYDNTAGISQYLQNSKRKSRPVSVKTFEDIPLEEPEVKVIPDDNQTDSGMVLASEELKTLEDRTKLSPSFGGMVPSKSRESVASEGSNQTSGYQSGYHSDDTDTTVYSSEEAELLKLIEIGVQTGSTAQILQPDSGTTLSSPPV

Compound	inhibition
O=C(CCl)c1ccc(Cl)cc1Cl	-9.46%
C=C(C)[C@H]1Cc2c(ccc3c2O[C@@H]2COc4cc(OC)c(OC)cc4[C@@H]2C3=O)O1	17.2%
Cc1ccc([N+](=O)[O-])[c]2c1[O][Hg]2	43.9%
